# From PubChem BioAssay
# Records with an inconclusive call do not appear. The source made the active and inactive calls.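 How the source made its calls, unless noted: active means efflux inhibition above 0.42, the validation set average plus 4 SD; inconclusive means no clear call, values can overlap the other calls; inactive means the rest.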
# Key:
# [1] = yeast TOR pathway RPL19A-GFP modulators, primary screen, cell-based, S. cerevisiae, multiplex flow cytometry (AID 1862; in the data active means percent of DMSO control GFP below about 86%;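 further: lower values mimic rapamycin by blocking the RPL19A rise seen in DMSO cells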); details: S. cerevisiae RPL19A-GFP strain, flow cytometry fluorescence, 3 h; at 10 µM; stronger effect = lower value
# [2] = modulators of MEP2-GFP levels in yeast, primary screen, S. cerevisiae, multiplex flow cytometry (AID 1867;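 active means GFP response, as percent of the DMSO control, above the screen-wide mean plus 3 SD, about 139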;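 further: median GFP channel fluorescence of barcode-gated MEP2-GFP cells measured by flow cytometry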); details: S. cerevisiae MEP2-GFP strain, 3 h, at 10 µM, stronger effect = higher value, 100% means same as DMSO wells
# [3] = modulators of CIT2-GFP expression in yeast, primary screen, S. cerevisiae, GFP fusion, multiplex flow cytometry (AID 1870;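 active means percent response above a set limit, the screen-wide mean plus 3 SD, cut at about 130% in these data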;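 further: barcoded CIT2-GFP strain pooled with four other GFP strains with rapamycin as positive control; median GFP fluorescence per well over plate mean of DMSO wells so 100% = DMSO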); details: 3 h, at 10 µM, stronger effect = higher value
# [4] = modulators of LAP4-GFP expression in yeast, primary screen, S. cerevisiae, multiplex flow cytometry (AID 1873;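 active means GFP signal, as percent of the solvent control, above the screen mean plus 3 SD, about 149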); details: 3 h, at 10 µM, stronger effect = higher value
# [5] = modulators of AGP1-GFP expression in yeast TOR pathway, primary screen, cell-based, multiplex flow cytometry, S. cerevisiae (AID 1887;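 active means GFP signal above the screen-wide mean plus 3 SD, that is over about 124.5% of the solvent control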;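 further: AGP1-GFP fusion strain of S. cerevisiae within a five-strain barcoded multiplex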); details: 3 h, at 10 µM, stronger effect = higher value
# [6] = RPL19A-GFP modulators, yeast TOR pathway, confirmation, cell-based, S. cerevisiae, flow cytometry, cherry picks, mother/daughter gates (AID 2270;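 active means GFP response below 50% of the DMSO control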); details: S. cerevisiae RPL19A-GFP strain, 3 h, at 10 µM, stronger effect = lower value, 100 = same GFP as DMSO wells
# [7] = LAP4-GFP expression modulators in yeast, confirmation, cell-based, cherry picks, flow cytometry, mother/daughter gates (AID 2271;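 active means GFP response above 150% of the DMSO control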;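 further: ratio of sample to DMSO plate mean so 100% equals DMSO level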); details: S. cerevisiae LAP4-GFP strain, 3 h, at 10 µM, stronger effect = higher value, 100 means same as DMSO control
# [8] = modulators of MEP2-GFP levels in yeast, confirmation, S. cerevisiae, flow cytometry GFP, cherry picks (AID 2272;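 active means GFP response above 150% of the DMSO control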;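 further: ratio of well signal to plate DMSO mean so 100% equals DMSO level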); details: S. cerevisiae MEP2-GFP strain, 3 h, at 10 µM, stronger effect = higher value
# [9] = modulators of CIT2-GFP expression in yeast, confirmation, S. cerevisiae, GFP fusion, cherry picks, mother/daughter gates (AID 2274;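 active means GFP response above 150% of the DMSO level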); details: S. cerevisiae CIT2-GFP strain, flow cytometry, 3 h, at 10 µM, stronger effect = higher value
# [10] = inhibitors of CD8+ T cell-vesicle binding, pilot screen, LFA-1/ICAM-1 modulator project, MLPCN validation set, flow cytometry (AID 2523;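 active means response below a set limit, under 55% cells CD8-positive and vesicle-bound, and CD8 cells' 90th-percentile brightness under 279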;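 on vesicle binding response: mean PE anti-B7-1 fluorescence of CD8+ cells relative to row control; 100% = QL9-loaded vesicles with DMSO vehicle in the same plate row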); details: 2C mouse CD8+ T cells, at 7 µM, stronger effect = lower value; double positive events: measured here: CD8+/vesicle+ event percentage
# [11] = biological target: Integrin beta-1 (Homo sapiens) + Integrin alpha-4 (Homo sapiens) (UniProt P13612+P05556); assay: inhibition of HUTS-21 binding to VLA-4, pilot screen, VLA-4 allosteric modulator project, U937 cells, HUTS-21 mAb, flow cytometry, validation set (AID 2674;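 active means inhibition above 50%, about 3 SD of the validation set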;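 further: antibody binding induced by the VLA-4 ligand LDV present at three times its Kd; 0% = LDV ligand with antibody and no compound and 100% = antibody without LDV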); details: HUTS-21 LIBS mAb binding, at 6.7 µM, stronger effect = higher value, binding induced by LDV ligand
# [12] = superoxide lowering in aged yeast cells, pilot screen, validation compound set (AID 2706;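 active means superoxide response below 65% of plate, a cut near 3 SD across the whole screen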;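 further: yeast exposed to compound for one week at 30 degrees C before staining; 100% = mean of all compound wells on the same plate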); details: S. cerevisiae aging, superoxide DHE fluorescence; at 10 µM; stronger effect = lower value
# [13] = biological target: Beta-adrenergic receptor kinase 1 (Homo sapiens) (UniProt P25098); assay: GRK2 binders displacing RNA aptamer, biochemical, validation, human GRK2, bead flow cytometry (AID 488806;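 active means aptamer binding inhibition above 30%, about 3 SD of noise from non-fluorescent compounds; inactive means inhibition at or below 30%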); details: bead-bound GRK2, FAM-aptamer displacement, at 10 µM, stronger effect = higher value
# [14] = biological target: Beta-2 adrenergic receptor (Homo sapiens) (UniProt P07550); assay: beta2AR agonists driving receptor internalization, pilot screen, cell-based, FAP fluorogen, flow cytometry, validation set (AID 504459;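 active means percent response above 42, roughly 3 SD of non-fluorescent test compounds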;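 further: agonist-driven loss of surface beta2AR via internalization measured by FAP dye flow cytometry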); details: Am2.2-beta2AR cells, FAP surface receptor flow cytometry; at 10 µM; stronger effect = higher value
# [15] = biological target: AP-2 complex subunit beta (Homo sapiens) (UniProt P63010); assay: inhibitors of arrestin peptide binding to AP2, pilot screen, biochemical, validation set, GST-AP2 beads, flow cytometry (AID 504541;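 active means inhibition above 54%, about 3 SD of non-fluorescent compounds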;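 further: AP2 carries R879A mutation and is captured from E. coli lysate; bead-bound FITC arrestin peptide fluorescence measuring arrestin peptide binding to AP2; 0% = DMSO wells and 100% = excess unlabeled arrestin peptide control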); details: FITC arrestin peptide, at 10 µM, stronger effect = higher value, AP2 beta2 appendage fragment, R879A mutant
# [16] = yeast V-ATPase proton transport modulators, S. cerevisiae, pHLuorin, HTS validation (AID 504600; in the data active means response above about 15%;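 further: plate controls were DMSO for no effect and reference compound for full effect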); details: S. cerevisiae pHLuorin cytosolic pH, at 10 µM, stronger effect = higher value
# [17] = tested on: anti-desmoglein-3 scFv antibody binding to human DSG3; assay: inhibitors of anti-DSG3 scFv binding to DSG3, pilot screen, biochemical, validation compound set, bead-based, flow cytometry (AID 588368;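 active means binding below the plate cutoff, the plate median minus 3 SD, with a reading above zero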;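 further: signal is the median channel fluorescence of bead-bound GFP antibody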); details: Protein G beads, DSG3-Fc, scFv-GFP binding, at 10 µM, stronger effect = lower value
# [18] = inhibitors of fungal efflux pumps CDR1, CDR2, MDR1, pilot screen, validation compound set, multiplex, phenotypic (AID 588506);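 further: Nile Red retained in cells so higher fluorescence means more efflux inhibition; 0 = negative control wells and 1 = enniatin B 25 µM full block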; details: S. cerevisiae pump-expressing triplex, Nile Red efflux flow cytometry; at 10 µM; stronger effect = higher value; the pumps come from Candida albicans
# [19] = biological target: ATP-binding cassette sub-family B member 6 (Homo sapiens) (UniProt Q9NP58); assay: ABCB6 transporter inhibitors, pilot screen, K562-ABCB6 cells, flow cytometry, validation set (AID 588550;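 active means inhibition above the screen-wide mean plus 3 SD, about 51%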;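 further: 0% = DMSO wells and 100% = benzethonium chloride 70 µM positive control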); details: K562-ABCB6 porphyrin accumulation, 1 h, at 10 µM, stronger effect = higher value
# [20] = promoters of myeloid differentiation in arrested cells, primary screen, cell-based, GFP/MAC1 double positive, flow cytometry, validation set (AID 588685;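 active means differentiation response of at least 50%, scaled between solvent and reference control, from cells with both markers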;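 further: compound exposure lasts four days before antibody staining and flow analysis; 0% = DMSO wells and 100% = 5 µM fulvestrant positive control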); details: ER-HoxA9 marrow cells, stronger effect = higher value, normalized: vehicle 0, fulvestrant 100
# [21] = measured here: daughter cell gate
# [22] = measured here: mother cell gate
# [23] = measured here: daughter cell gate response
# [24] = measured here: mother cell gate response
# Beta-adrenergic receptor kinase 1 (Homo sapiens), sequence (P25098 whole entry, looked up): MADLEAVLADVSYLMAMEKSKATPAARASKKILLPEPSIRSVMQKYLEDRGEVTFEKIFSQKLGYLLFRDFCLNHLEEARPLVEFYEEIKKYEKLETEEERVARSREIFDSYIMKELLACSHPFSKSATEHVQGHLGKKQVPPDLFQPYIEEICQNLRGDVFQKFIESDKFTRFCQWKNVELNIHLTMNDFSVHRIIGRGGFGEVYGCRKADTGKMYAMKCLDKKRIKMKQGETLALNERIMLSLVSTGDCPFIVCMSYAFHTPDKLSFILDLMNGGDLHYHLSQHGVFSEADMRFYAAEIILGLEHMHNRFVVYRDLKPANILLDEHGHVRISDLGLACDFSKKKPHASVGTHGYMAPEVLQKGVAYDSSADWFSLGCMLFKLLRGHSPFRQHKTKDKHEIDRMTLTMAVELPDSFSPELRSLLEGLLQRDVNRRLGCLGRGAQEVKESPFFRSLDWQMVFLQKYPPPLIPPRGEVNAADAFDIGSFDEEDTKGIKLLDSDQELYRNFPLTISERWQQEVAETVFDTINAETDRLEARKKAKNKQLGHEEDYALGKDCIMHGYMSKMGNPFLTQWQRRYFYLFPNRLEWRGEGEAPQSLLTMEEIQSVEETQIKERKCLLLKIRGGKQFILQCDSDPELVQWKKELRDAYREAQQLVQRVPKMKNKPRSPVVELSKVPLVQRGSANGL
# Integrin beta-1 (Homo sapiens) + Integrin alpha-4 (Homo sapiens), sequence (P05556 whole entry, looked up): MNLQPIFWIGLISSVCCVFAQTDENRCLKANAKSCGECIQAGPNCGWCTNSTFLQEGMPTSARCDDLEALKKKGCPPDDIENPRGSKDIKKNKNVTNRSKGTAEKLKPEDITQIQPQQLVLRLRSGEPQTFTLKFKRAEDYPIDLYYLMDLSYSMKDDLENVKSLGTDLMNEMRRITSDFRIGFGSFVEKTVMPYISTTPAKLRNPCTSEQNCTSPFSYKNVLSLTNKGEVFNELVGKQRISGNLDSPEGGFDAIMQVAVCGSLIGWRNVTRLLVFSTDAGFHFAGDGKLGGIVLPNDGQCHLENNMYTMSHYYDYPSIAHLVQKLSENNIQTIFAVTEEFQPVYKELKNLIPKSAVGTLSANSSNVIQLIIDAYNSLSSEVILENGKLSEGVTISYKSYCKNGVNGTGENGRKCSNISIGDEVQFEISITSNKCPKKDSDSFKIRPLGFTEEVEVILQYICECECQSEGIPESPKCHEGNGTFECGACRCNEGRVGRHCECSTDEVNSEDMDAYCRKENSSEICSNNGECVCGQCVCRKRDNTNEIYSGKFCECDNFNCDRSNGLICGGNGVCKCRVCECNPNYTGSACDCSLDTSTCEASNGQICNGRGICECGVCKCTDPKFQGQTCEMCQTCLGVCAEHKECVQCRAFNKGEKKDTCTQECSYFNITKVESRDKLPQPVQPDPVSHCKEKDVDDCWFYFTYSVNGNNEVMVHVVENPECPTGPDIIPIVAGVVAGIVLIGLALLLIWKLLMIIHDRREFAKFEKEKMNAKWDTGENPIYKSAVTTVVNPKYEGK
# Integrin beta-1 (Homo sapiens) + Integrin alpha-4 (Homo sapiens), sequence (P13612 whole entry, looked up): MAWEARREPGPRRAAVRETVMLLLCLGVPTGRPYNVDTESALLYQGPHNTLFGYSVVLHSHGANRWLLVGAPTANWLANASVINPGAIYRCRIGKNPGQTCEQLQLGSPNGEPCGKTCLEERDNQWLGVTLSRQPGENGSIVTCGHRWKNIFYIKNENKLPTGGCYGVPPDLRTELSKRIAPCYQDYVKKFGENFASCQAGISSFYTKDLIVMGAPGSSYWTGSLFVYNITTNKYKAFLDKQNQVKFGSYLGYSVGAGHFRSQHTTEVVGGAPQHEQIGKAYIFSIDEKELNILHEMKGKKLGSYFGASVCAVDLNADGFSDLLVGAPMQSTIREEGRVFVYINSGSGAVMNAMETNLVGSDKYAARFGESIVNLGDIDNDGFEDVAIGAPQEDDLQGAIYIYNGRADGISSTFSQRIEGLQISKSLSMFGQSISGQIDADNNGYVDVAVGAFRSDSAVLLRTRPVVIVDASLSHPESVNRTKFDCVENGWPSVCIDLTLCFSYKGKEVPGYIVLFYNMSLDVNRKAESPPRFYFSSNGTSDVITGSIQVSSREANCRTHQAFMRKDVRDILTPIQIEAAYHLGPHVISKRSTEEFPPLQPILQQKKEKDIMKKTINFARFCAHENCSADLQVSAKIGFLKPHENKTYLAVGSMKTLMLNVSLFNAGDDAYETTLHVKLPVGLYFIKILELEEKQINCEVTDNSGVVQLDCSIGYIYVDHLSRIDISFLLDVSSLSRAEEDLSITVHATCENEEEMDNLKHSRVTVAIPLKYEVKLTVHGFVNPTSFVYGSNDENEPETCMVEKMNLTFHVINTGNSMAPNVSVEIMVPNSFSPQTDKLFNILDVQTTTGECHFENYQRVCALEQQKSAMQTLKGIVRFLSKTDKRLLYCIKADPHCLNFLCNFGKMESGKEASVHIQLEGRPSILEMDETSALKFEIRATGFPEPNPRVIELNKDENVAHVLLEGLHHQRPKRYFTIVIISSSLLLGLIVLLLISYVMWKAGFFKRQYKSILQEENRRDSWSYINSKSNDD
# AP-2 complex subunit beta (Homo sapiens), sequence (P63010 whole entry, looked up, the tested form may be a part, one chain of several): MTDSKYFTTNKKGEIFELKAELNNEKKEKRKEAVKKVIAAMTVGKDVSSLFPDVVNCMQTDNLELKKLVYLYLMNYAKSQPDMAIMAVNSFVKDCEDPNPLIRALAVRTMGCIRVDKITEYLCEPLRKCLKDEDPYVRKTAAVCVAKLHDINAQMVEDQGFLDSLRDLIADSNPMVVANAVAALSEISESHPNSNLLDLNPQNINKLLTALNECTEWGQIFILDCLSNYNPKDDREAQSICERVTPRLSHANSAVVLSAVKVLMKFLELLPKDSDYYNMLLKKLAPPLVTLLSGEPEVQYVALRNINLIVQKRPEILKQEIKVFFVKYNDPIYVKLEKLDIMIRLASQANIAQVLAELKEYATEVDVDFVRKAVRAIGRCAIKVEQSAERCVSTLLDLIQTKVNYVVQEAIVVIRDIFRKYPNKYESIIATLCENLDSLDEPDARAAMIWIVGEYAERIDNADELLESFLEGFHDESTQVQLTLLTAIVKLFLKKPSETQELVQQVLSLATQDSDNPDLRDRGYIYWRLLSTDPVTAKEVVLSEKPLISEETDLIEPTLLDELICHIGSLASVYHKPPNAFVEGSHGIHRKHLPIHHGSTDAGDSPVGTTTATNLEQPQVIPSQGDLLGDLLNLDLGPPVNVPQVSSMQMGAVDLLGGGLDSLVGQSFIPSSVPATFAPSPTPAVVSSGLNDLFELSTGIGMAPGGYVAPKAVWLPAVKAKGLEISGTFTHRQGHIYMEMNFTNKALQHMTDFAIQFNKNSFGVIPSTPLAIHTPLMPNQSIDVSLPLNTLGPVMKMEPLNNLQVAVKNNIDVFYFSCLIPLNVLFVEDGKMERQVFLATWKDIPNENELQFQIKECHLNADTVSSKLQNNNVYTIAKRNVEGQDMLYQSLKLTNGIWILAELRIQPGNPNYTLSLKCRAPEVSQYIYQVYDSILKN
# ATP-binding cassette sub-family B member 6 (Homo sapiens), sequence (Q9NP58 whole entry, looked up): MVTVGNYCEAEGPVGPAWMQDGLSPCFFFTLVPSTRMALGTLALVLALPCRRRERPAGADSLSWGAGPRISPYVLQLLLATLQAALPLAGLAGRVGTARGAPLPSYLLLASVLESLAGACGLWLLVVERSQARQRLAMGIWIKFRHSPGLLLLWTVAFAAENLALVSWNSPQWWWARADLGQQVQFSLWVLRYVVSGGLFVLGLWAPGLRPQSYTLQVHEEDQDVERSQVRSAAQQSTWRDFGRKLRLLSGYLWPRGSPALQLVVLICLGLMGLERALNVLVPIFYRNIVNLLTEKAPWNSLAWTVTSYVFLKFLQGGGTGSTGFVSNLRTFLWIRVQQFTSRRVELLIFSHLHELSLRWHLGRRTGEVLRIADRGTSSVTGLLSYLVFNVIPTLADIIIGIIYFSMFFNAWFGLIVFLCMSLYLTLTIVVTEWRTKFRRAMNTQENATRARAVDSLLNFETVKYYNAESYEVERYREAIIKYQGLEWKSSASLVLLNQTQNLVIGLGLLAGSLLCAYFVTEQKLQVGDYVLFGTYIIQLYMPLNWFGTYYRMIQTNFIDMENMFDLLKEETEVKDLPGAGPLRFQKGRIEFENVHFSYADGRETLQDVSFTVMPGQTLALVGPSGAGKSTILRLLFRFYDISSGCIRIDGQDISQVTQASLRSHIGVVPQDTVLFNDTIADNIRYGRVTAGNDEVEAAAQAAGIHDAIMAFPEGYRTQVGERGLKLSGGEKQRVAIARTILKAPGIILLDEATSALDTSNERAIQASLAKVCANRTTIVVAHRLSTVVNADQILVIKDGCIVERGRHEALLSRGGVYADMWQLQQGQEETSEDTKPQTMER
# Beta-2 adrenergic receptor (Homo sapiens), sequence (P07550 whole entry, looked up): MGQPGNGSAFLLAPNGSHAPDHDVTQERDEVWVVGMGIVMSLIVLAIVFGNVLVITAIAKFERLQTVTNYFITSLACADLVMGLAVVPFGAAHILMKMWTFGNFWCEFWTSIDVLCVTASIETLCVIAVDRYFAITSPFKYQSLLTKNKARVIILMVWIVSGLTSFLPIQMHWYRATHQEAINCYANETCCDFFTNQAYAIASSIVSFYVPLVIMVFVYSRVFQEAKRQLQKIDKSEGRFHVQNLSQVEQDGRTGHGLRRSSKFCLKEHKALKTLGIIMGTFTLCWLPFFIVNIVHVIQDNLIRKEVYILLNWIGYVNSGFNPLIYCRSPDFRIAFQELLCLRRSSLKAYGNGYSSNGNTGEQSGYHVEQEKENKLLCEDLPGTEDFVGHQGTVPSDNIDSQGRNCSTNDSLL
smiles,measurement,setting,value
c1ccc2c(c1)CCOC2CNCCCN1CCCCC1 (stereo not given),percent of DMSO control GFP,[1],92% (inactive)
same,GFP response vs DMSO,[2],142% (active)
same,percent response of DMSO control,[3],126% (active)
same,GFP response vs DMSO,[4],98% (inactive)
same,"GFP response, % of DMSO",[5],113% (inactive)
same,GFP response vs DMSO,[6],101% (inactive)
same,GFP response vs DMSO,[6]; [21],101%
same,GFP response vs DMSO,[6]; [22],102%
same,GFP response relative to DMSO,[7],92.6% (inactive)
same,GFP response relative to DMSO,[7]; [23],97.2%
same,GFP response relative to DMSO,[7]; [24],94.2%
same,GFP response vs DMSO,[8],100% (inactive)
same,"GFP response, % of DMSO",[9],108% (inactive)
same,"GFP response, % of DMSO",[9]; [21],105%
same,"GFP response, % of DMSO",[9]; [22],113%
same,double positive events,[10],52.2%
same,vesicle binding response,[10],279% (inactive)
same,inhibition,[11],14.2% (inactive)
same,superoxide response (% of plate),[12],110% (inactive)
same,aptamer binding inhibition,[13],-3% (inactive)
same,response,[14],0.72% (inactive)
same,inhibition,[15],-5.37% (inactive)
same,response,[16],-6.48% (inactive)
same,binding (% of control),[17],105% (inactive)
same,efflux inhibition (fraction of control),[18],0.01 (inactive)
same,inhibition,[19],-2% (inactive)
same,differentiation response,[20],-3.28% (inactive)
CN/C(=C/[N+](=O)[O-])NCCSCc1ccc(CN(C)C)o1,percent of DMSO control GFP,[1],91.7% (inactive)
same,GFP response vs DMSO,[2],150% (active)
same,percent response of DMSO control,[3],108% (inactive)
same,GFP response vs DMSO,[4],83.6% (inactive)
same,"GFP response, % of DMSO",[5],87.7% (inactive)
same,GFP response vs DMSO,[6],100% (inactive)
same,GFP response vs DMSO,[6]; [21],101%
same,GFP response vs DMSO,[6]; [22],99.2%
same,GFP response relative to DMSO,[7],97.9% (inactive)
same,GFP response relative to DMSO,[7]; [23],97.6%
same,GFP response relative to DMSO,[7]; [24],96.1%
same,GFP response vs DMSO,[8],107% (inactive)
same,"GFP response, % of DMSO",[9],101% (inactive)
same,"GFP response, % of DMSO",[9]; [21],105%
same,"GFP response, % of DMSO",[9]; [22],99.7%
same,double positive events,[10],64.5%
same,vesicle binding response,[10],123% (inactive)
same,inhibition,[11],-0.33% (inactive)
same,superoxide response (% of plate),[12],89.5% (inactive)
same,aptamer binding inhibition,[13],-20% (inactive)
same,response,[14],2.38% (inactive)
same,inhibition,[15],-0.41% (inactive)
same,response,[16],-2.01% (inactive)
same,binding (% of control),[17],104% (inactive)
same,efflux inhibition (fraction of control),[18],-0.42 (inactive)
same,inhibition,[19],14% (inactive)
same,differentiation response,[20],-3.28% (inactive)
Nc1[nH]c(=O)ncc1F,percent of DMSO control GFP,[1],84.2% (active)
same,GFP response vs DMSO,[2],107% (inactive)
same,percent response of DMSO control,[3],87.1% (inactive)
same,GFP response vs DMSO,[4],113% (inactive)
same,"GFP response, % of DMSO",[5],80.8% (inactive)
same,GFP response vs DMSO,[6],74.7% (inactive)
same,GFP response vs DMSO,[6]; [21],70.4%
same,GFP response vs DMSO,[6]; [22],78.1%
same,GFP response relative to DMSO,[7],107% (inactive)
same,GFP response relative to DMSO,[7]; [23],95%
same,GFP response relative to DMSO,[7]; [24],111%
same,GFP response vs DMSO,[8],106% (inactive)
same,"GFP response, % of DMSO",[9],80.6% (inactive)
same,"GFP response, % of DMSO",[9]; [21],79.7%
same,"GFP response, % of DMSO",[9]; [22],81.6%
same,double positive events,[10],61.3%
same,vesicle binding response,[10],142% (inactive)
same,inhibition,[11],10% (inactive)
same,superoxide response (% of plate),[12],67.3% (inactive)
same,aptamer binding inhibition,[13],0% (inactive)
same,inhibition,[15],27% (inactive)
same,response,[16],-5.4% (inactive)
same,binding (% of control),[17],108% (inactive)
same,efflux inhibition (fraction of control),[18],0.33 (inactive)
same,inhibition,[19],1% (inactive)
same,differentiation response,[20],7.87% (inactive)
